# Compound activity: PubChem BioAssay, National Center for Advancing Translational Sciences (NCATS)
# ASM inhibitor: human S-ASM enzyme inhibition; P17405; placental ASM, HMU-PC fluorogenic substrate, 60 min; Potency, µM (top dose mostly 57.5 µM), for inactives: at the highest dose activity change, negative = inhibition, most hits filed as inhibitors; 340,000 compounds, 0.006% hits; note: potency is the fitted concentration of half-maximal effect
# Target sequence (P17405 47-631 limits assumed): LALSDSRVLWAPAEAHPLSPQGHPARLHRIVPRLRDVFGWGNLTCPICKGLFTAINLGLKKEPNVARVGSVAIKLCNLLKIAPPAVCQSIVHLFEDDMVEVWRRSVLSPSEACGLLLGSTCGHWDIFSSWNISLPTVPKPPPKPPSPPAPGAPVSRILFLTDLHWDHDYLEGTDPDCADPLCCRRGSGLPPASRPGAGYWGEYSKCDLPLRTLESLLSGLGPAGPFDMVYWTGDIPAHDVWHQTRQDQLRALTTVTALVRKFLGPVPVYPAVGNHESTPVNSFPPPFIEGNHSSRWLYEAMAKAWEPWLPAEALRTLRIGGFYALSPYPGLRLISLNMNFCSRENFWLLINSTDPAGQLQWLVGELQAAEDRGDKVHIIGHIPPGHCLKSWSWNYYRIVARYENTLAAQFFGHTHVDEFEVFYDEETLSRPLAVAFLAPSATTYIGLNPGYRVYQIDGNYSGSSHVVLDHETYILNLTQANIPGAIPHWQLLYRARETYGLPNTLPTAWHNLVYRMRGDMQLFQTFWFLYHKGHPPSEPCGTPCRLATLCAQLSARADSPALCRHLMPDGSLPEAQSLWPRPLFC
#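 Fluorescence read-out (Ex 386 nm, Em 447 nm) after stopping the reaction at pH 10. Enzyme: ASM from human placenta; substrate HMU-PC0, 9 uM final; 60 min, 37 °C. Compound preincubation 10 min, ambient temperature.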
# HepG2 viability: kills HepG2 cells in TGF-b inhibitor counter-screen; HepG2 CAGA-GFP viability, ATP luminescence, 18 h; Potency, µM (top dose mostly 46.1 µM), for the others: top-dose activity change, negative = cytotoxicity, hits mostly cytotoxic; 410,000 compounds, 0.76% hits; AID 588856; note: potency is the fitted concentration of half-maximal effect
#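 CellTiter-Glo luminescence gave cytotoxicity after 18 hours at 37 degrees C. The cells were HepG2 CAGA-GFP in 1% FBS DMEM, stimulated with 500 pg/mL TGF-beta after compound addition. %Activity was normalised to no-cell wells (complete cell-killing) and DMSO (no toxicity), and curves were fitted and classified.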
# TDP1 cell CPT: growth inhibition of DT40 Tdp1-/-;hTDP1 cells with camptothecin (screen for TDP1 inhibitors) | Potency, µM (highest dose often 46.2 µM), for the others: at the top dose activity change, negative = growth inhibition, most hits filed as inhibitors | chicken DT40 Tdp1-/-;hTDP1 cells + 20 nM CPT, ATP luminescence, 48 h | 420,000 compounds, 12% hits | AID 686979; note: potency is the fitted concentration of half-maximal effect; % is set by controls: 0 for no effect and ±100 for the full control effect; nearly all actives have a fitted effect of over 55% in size
#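 Chicken DT40 Tdp1-/- cells complemented with human TDP1, 400 cells/well, exposed to compounds plus 20 nM camptothecin for at least 48 h at 37 C; viability read as ATP content by CellTiter-Glo luminescence.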
# TGFb inhibitor: TGF-b pathway inhibition; AID 588855; Potency, µM (series often up to 46.1 µM), for the others: at the highest dose activity, negative = inhibition, hits mostly inhibitors; HepG2 CAGA-GFP TGF-b/SMAD3 reporter, GFP fluorescence, 18 h; TGF-beta stimulated, 500 pg/mL final; 410,000 compounds, 1.2% hits; note: potency is the fitted concentration of half-maximal effect; % is set by controls: 0 for no effect and ±100 for the full control effect; nearly all actives have a fitted effect of over 65% in size
#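 HEPG2 CAGA-GFP reporter cells (1000/well, DMEM with 1% FBS) received compounds, then recombinant TGF-beta at 500 pg/mL final for 18 hours at 37 degrees C. Per-cell GFP summed per well was normalised to unstimulated and stimulated DMSO controls before curve fitting.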
# IL1B secr inh: inhibitors of inflammasome signaling (IL-1 beta secretion); 360,000 compounds, 4.7% hits; activity change, % at 57.5 µM; AID 743279; THP-1 LPS/ATP IL-1B secretion, AlphaLISA, 16 h; active compounds read low; in the data active = activity change below about -50%; inconclusive = mostly about -30% to -49%; note: % is set by controls: 0 for no effect and ±100 for the full control effect
#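 Secreted IL-1B measured by AlphaLISA bead assay after 16 h compound exposure of THP-1 cells; compounds (final up to 57.5 uM) added 1 h before LPS (250 ng/mL) and ATP (1.25 mM) stimulation; lower signal means less secretion.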
# DT40 TDP1 no CPT: qHTS for Inhibitors of human tyrosyl-DNA phosphodiesterase 1 (TDP1): qHTS in cells in absence of CPT; DT40 Tdp1-/- hTDP1 cells, no CPT, ATP luminescence, 48 h; Potency, µM (highest dose often 46.2 µM), for the others: at the top dose activity change, negative = growth inhibition, usual class: inhibitors; 420,000 compounds, 15% hits; note: potency is the fitted concentration of half-maximal effect; % is set by controls: 0 for no effect and ±100 for the full control effect; nearly all actives have a fitted effect of over 55% in size
#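 Stably hTDP1-transfected Tdp1-null chicken DT40 cells were treated with library compounds minus camptothecin and grown for at least 48 hr at 37 °C, after which cellular ATP was quantified by luminescence.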
# * = called active by the depositor; ? = inconclusive; nt = no result shown. A selection: hits, their analogues and other compounds. The true share with any hit is near 19%. Unless noted, calls come from the whole dose curve; as a rule, active = well fitted curve in the direction sought with a large enough effect; inconclusive = small, poorly fitted or top-dose-only effect, or another doubt; inactive = no such curve, though single readings can be large; an effect the other way counts as inactive or inconclusive.
SMILES,ASM inhibitor,HepG2 viability,TDP1 cell CPT,TGFb inhibitor,IL1B secr inh,DT40 TDP1 no CPT
CCOC(=O)c1[nH]c2ccc(OCC)cc2c1NC(=O)CN1CCN(c2ccccn2)CC1,172%,-3%,?,11%,-12,16µM*
COCC(=O)N1CCC(Oc2ccc(C(=O)N3C[C@H]4CC[C@H]3C4)cc2)CC1,1%,15%,-5%,1%,4,-6%
N#Cc1ccccc1OCC(=O)Nc1cccc(S(=O)(=O)N2CCCC2)c1,2%,3%,16µM*,-6%,-3,?
CC(=O)c1nn(-c2cccc(Br)c2)cc1C(=O)c1ccc(Cl)cc1,2%,-6%,?,1%,12,7.3µM*
COc1ncnc2c1ncn2CCCN1CCN(Cc2cccc3ccccc23)CC1,nt,-28%,?,0%,-4,23µM*
COc1ccc(C(=O)Nc2nc(OCC(F)(F)F)cnc2/C=C\c2ccccc2)c(OC)c1,nt,-15%,21µM*,22%,-14,?
C[C@H](CO)N1C[C@H](C)[C@H](CN(C)C(=O)Nc2ccc(C(C)(C)C)cc2)OCc2cnnn2CCCC1=O,nt,-38%,-17%,1%,7,-27%
Cc1cccc(/C=C/c2onc(C)c2S(=O)(=O)N2CCC(C(=O)NC(C)(C)C)CC2)c1,51%,-16%,?,-1%,3,?
COc1ccc(-c2csc(NC(=O)CCS(=O)(=O)c3ccccc3)n2)c(OC)c1,-5%,-99%,?,?,-88*,8.2µM*
c1ccc(-c2nnc(-c3ccccn3)s2)nc1,1%,-6%,-23%,-13%,-10,?
Cc1ccc(/C=C/c2onc(C)c2S(=O)(=O)N2CCC(C(=O)N3CCN(C)CC3)CC2)cc1,1%,-7%,?,-11%,nt,23µM*
CCc1ccc(NC(=O)C(C)n2nnc3sc(-c4ccccc4)cc3c2=O)cc1 (configuration not stated),nt,-18%,?,-1%,nt,?
CN(c1ccccc1)c1cc(Br)nc(Br)c1,1%,6%,6%,16%,26,?
COc1cc(OC)c(-c2nn3c(-c4ccco4)nnc3s2)cc1OC,214%,-6%,?,4%,-18,15µM*
O=C(Cn1cc(SCc2cccc(Cl)c2)c2ccccc21)N1CCCCCC1,nt,-26%,?,0%,nt,?
COc1ccc(N(CC(=O)NCCc2ccc(C)cc2)S(=O)(=O)c2c(C)noc2C)cc1,0%,-22%,21µM*,-24%,-11,?
Cc1ccccc1-n1c(SCC(=O)N2CCN(c3ccccc3)CC2)nnc1-c1ccncc1,3%,-16%,16µM*,-1%,4,21µM*
O=C(Nc1ccc(-c2ccco2)cc1)C1CCCN(Cc2ccc(CO)o2)C1 (configuration not stated),4%,-23%,?,0%,-12,?
CN1CCN(S(=O)(=O)c2ccc(N3CCN(C(c4ccccc4)c4ccccc4)CC3)nc2)CC1,-1%,0%,?,22%,19,16µM*
CCOCCc1nnc(NC(=O)C2CCN(C(=O)c3ccco3)CC2)s1,2%,-8%,-1%,-9%,8,6%
Cc1sc2nc(CSc3ccccc3)nc(N3CCC(C(N)=O)CC3)c2c1C,-6%,-4%,?,?,-63*,21µM*
CCOC(=O)c1ccccc1NC(=O)CSc1nc(=O)[nH]c2c1CCC2,nt,4%,0%,19%,nt,-10%
